# Source: article PMC11006913
# Key:
# Assay in all cases: PBM; 200 nM protein, PBS
# Conditions in all cases: dsDNA, one strand shown
# [1] = biological target: HESX1 (Homo sapiens, UniProt Q9UBX0 95-180, R165K)
# [2] = biological target: HESX1 (Homo sapiens, UniProt Q9UBX0 95-180)
# [3] = biological target: HESX1 (Homo sapiens, UniProt Q9UBX0 95-180, R109Q)
# [4] = biological target: HESX1 (Homo sapiens, UniProt Q9UBX0 95-180, P111T)
# [5] = biological target: HESX1 (Homo sapiens, UniProt Q9UBX0 95-180, F115L)
# Sequence of HESX1 (Homo sapiens, UniProt Q9UBX0 95-180, F115L) (Q9UBX0 95-180 F115L): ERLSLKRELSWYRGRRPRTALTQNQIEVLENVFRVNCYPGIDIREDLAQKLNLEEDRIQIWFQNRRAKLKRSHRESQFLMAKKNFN
# [6] = biological target: HOXB4 (Homo sapiens, UniProt P17483 148-234)
# Sequence of HOXB4 (Homo sapiens, UniProt P17483 148-234) (P17483 148-234): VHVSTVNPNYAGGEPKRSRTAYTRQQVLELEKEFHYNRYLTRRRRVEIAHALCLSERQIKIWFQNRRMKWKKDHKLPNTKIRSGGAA
# [7] = biological target: HOXB4 (Homo sapiens, UniProt P17483 148-234, V174I)
# Sequence of HOXB4 (Homo sapiens, UniProt P17483 148-234, V174I) (P17483 148-234 V174I): as the sequence (P17483 148-234) above, with V27I counted along it
# Sequence of HESX1 (Homo sapiens, UniProt Q9UBX0 95-180) (Q9UBX0 95-180): as the sequence (Q9UBX0 95-180 F115L) above, with L21F counted along it
# Sequence of HESX1 (Homo sapiens, UniProt Q9UBX0 95-180, R165K) (Q9UBX0 95-180 R165K): as the sequence (Q9UBX0 95-180 F115L) above, with L21F, R71K counted along it
# Sequence of HESX1 (Homo sapiens, UniProt Q9UBX0 95-180, P111T) (Q9UBX0 95-180 P111T): as the sequence (Q9UBX0 95-180 F115L) above, with P17T, L21F counted along it
# Sequence of HESX1 (Homo sapiens, UniProt Q9UBX0 95-180, R109Q) (Q9UBX0 95-180 R109Q): as the sequence (Q9UBX0 95-180 F115L) above, with R15Q, L21F counted along it
Sequence,binding signal [1],binding signal [2],binding signal [3],binding signal [4],binding signal [5],binding signal [6],binding signal [7]
CAGTGTCG,"6.55 upbm affinity estimate (log intensity, higher = more binding, comparable within an allelic series)","6.52 upbm affinity estimate (log intensity, higher = more binding, comparable within an allelic series)","6.61 upbm affinity estimate (log intensity, higher = more binding, comparable within an allelic series)","6.51 upbm affinity estimate (log intensity, higher = more binding, comparable within an allelic series)","6.58 upbm affinity estimate (log intensity, higher = more binding, comparable within an allelic series)",,
CACTGGAG,"6.53 upbm affinity estimate (log intensity, higher = more binding, comparable within an allelic series)","6.53 upbm affinity estimate (log intensity, higher = more binding, comparable within an allelic series)","6.58 upbm affinity estimate (log intensity, higher = more binding, comparable within an allelic series)","6.6 upbm affinity estimate (log intensity, higher = more binding, comparable within an allelic series)","6.61 upbm affinity estimate (log intensity, higher = more binding, comparable within an allelic series)",,
ACTCAATA,"7.78 upbm affinity estimate (log intensity, higher = more binding, comparable within an allelic series)","7.87 upbm affinity estimate (log intensity, higher = more binding, comparable within an allelic series)","7.28 upbm affinity estimate (log intensity, higher = more binding, comparable within an allelic series)","7.59 upbm affinity estimate (log intensity, higher = more binding, comparable within an allelic series)","7.33 upbm affinity estimate (log intensity, higher = more binding, comparable within an allelic series)",,
AGCGTTCG,"6.54 upbm affinity estimate (log intensity, higher = more binding, comparable within an allelic series)","6.5 upbm affinity estimate (log intensity, higher = more binding, comparable within an allelic series)","6.53 upbm affinity estimate (log intensity, higher = more binding, comparable within an allelic series)","6.53 upbm affinity estimate (log intensity, higher = more binding, comparable within an allelic series)","6.63 upbm affinity estimate (log intensity, higher = more binding, comparable within an allelic series)",,
GGCGCTAC,"6.32 upbm affinity estimate (log intensity, higher = more binding, comparable within an allelic series)","6.38 upbm affinity estimate (log intensity, higher = more binding, comparable within an allelic series)","6.35 upbm affinity estimate (log intensity, higher = more binding, comparable within an allelic series)","6.43 upbm affinity estimate (log intensity, higher = more binding, comparable within an allelic series)","6.32 upbm affinity estimate (log intensity, higher = more binding, comparable within an allelic series)",,
AAGGAGGC,"6.49 upbm affinity estimate (log intensity, higher = more binding, comparable within an allelic series)","6.42 upbm affinity estimate (log intensity, higher = more binding, comparable within an allelic series)","6.53 upbm affinity estimate (log intensity, higher = more binding, comparable within an allelic series)","6.52 upbm affinity estimate (log intensity, higher = more binding, comparable within an allelic series)","6.51 upbm affinity estimate (log intensity, higher = more binding, comparable within an allelic series)",,
CGGACAGA,"6.41 upbm affinity estimate (log intensity, higher = more binding, comparable within an allelic series)","6.53 upbm affinity estimate (log intensity, higher = more binding, comparable within an allelic series)","6.49 upbm affinity estimate (log intensity, higher = more binding, comparable within an allelic series)","6.59 upbm affinity estimate (log intensity, higher = more binding, comparable within an allelic series)","6.58 upbm affinity estimate (log intensity, higher = more binding, comparable within an allelic series)",,
GCCGAAAC,"6.58 upbm affinity estimate (log intensity, higher = more binding, comparable within an allelic series)","6.54 upbm affinity estimate (log intensity, higher = more binding, comparable within an allelic series)","6.57 upbm affinity estimate (log intensity, higher = more binding, comparable within an allelic series)","6.61 upbm affinity estimate (log intensity, higher = more binding, comparable within an allelic series)","6.57 upbm affinity estimate (log intensity, higher = more binding, comparable within an allelic series)",,
ACGCCTAC,"6.48 upbm affinity estimate (log intensity, higher = more binding, comparable within an allelic series)","6.44 upbm affinity estimate (log intensity, higher = more binding, comparable within an allelic series)","6.44 upbm affinity estimate (log intensity, higher = more binding, comparable within an allelic series)","6.5 upbm affinity estimate (log intensity, higher = more binding, comparable within an allelic series)","6.46 upbm affinity estimate (log intensity, higher = more binding, comparable within an allelic series)",,
CTAGGCCC,"6.43 upbm affinity estimate (log intensity, higher = more binding, comparable within an allelic series)","6.46 upbm affinity estimate (log intensity, higher = more binding, comparable within an allelic series)","6.51 upbm affinity estimate (log intensity, higher = more binding, comparable within an allelic series)","6.58 upbm affinity estimate (log intensity, higher = more binding, comparable within an allelic series)","6.46 upbm affinity estimate (log intensity, higher = more binding, comparable within an allelic series)",,
CGCTCCTC,"6.29 upbm affinity estimate (log intensity, higher = more binding, comparable within an allelic series)","6.25 upbm affinity estimate (log intensity, higher = more binding, comparable within an allelic series)","6.53 upbm affinity estimate (log intensity, higher = more binding, comparable within an allelic series)","6.33 upbm affinity estimate (log intensity, higher = more binding, comparable within an allelic series)","6.5 upbm affinity estimate (log intensity, higher = more binding, comparable within an allelic series)",,
AAGTTCCC,"6.43 upbm affinity estimate (log intensity, higher = more binding, comparable within an allelic series)","6.39 upbm affinity estimate (log intensity, higher = more binding, comparable within an allelic series)","6.56 upbm affinity estimate (log intensity, higher = more binding, comparable within an allelic series)","6.49 upbm affinity estimate (log intensity, higher = more binding, comparable within an allelic series)","6.65 upbm affinity estimate (log intensity, higher = more binding, comparable within an allelic series)",,
CCGAGTCG,"6.6 upbm affinity estimate (log intensity, higher = more binding, comparable within an allelic series)","6.58 upbm affinity estimate (log intensity, higher = more binding, comparable within an allelic series)","6.45 upbm affinity estimate (log intensity, higher = more binding, comparable within an allelic series)","6.56 upbm affinity estimate (log intensity, higher = more binding, comparable within an allelic series)","6.36 upbm affinity estimate (log intensity, higher = more binding, comparable within an allelic series)",,
AGGTGGCC,"6.42 upbm affinity estimate (log intensity, higher = more binding, comparable within an allelic series)","6.42 upbm affinity estimate (log intensity, higher = more binding, comparable within an allelic series)","6.5 upbm affinity estimate (log intensity, higher = more binding, comparable within an allelic series)","6.47 upbm affinity estimate (log intensity, higher = more binding, comparable within an allelic series)","6.46 upbm affinity estimate (log intensity, higher = more binding, comparable within an allelic series)",,
CCGTCGTC,"6.45 upbm affinity estimate (log intensity, higher = more binding, comparable within an allelic series)","6.42 upbm affinity estimate (log intensity, higher = more binding, comparable within an allelic series)","6.4 upbm affinity estimate (log intensity, higher = more binding, comparable within an allelic series)","6.44 upbm affinity estimate (log intensity, higher = more binding, comparable within an allelic series)","6.26 upbm affinity estimate (log intensity, higher = more binding, comparable within an allelic series)",,
CCCGGAGG,"6.31 upbm affinity estimate (log intensity, higher = more binding, comparable within an allelic series)","6.31 upbm affinity estimate (log intensity, higher = more binding, comparable within an allelic series)","6.41 upbm affinity estimate (log intensity, higher = more binding, comparable within an allelic series)","6.39 upbm affinity estimate (log intensity, higher = more binding, comparable within an allelic series)","6.42 upbm affinity estimate (log intensity, higher = more binding, comparable within an allelic series)",,
AGCGTGGC,"6.53 upbm affinity estimate (log intensity, higher = more binding, comparable within an allelic series)","6.42 upbm affinity estimate (log intensity, higher = more binding, comparable within an allelic series)","6.46 upbm affinity estimate (log intensity, higher = more binding, comparable within an allelic series)","6.48 upbm affinity estimate (log intensity, higher = more binding, comparable within an allelic series)","6.64 upbm affinity estimate (log intensity, higher = more binding, comparable within an allelic series)",,
AGCCTGGG,,,,,,"7.59 upbm affinity estimate (log intensity, higher = more binding, comparable within an allelic series)","7.58 upbm affinity estimate (log intensity, higher = more binding, comparable within an allelic series)"
AAGGGCAC,"6.53 upbm affinity estimate (log intensity, higher = more binding, comparable within an allelic series)","6.41 upbm affinity estimate (log intensity, higher = more binding, comparable within an allelic series)","6.62 upbm affinity estimate (log intensity, higher = more binding, comparable within an allelic series)","6.56 upbm affinity estimate (log intensity, higher = more binding, comparable within an allelic series)","6.62 upbm affinity estimate (log intensity, higher = more binding, comparable within an allelic series)",,
